Bioassay records (PubChem BioAssay)
TDP1 cell noCPT: qHTS for Inhibitors of human tyrosyl-DNA phosphodiesterase 1 (TDP1): qHTS in cells in absence of CPT. DT40 Tdp1-/- hTDP1 cells, no CPT, ATP luminescence, 48 h. Potency, µM (top dose mostly 46.2 µM), without a hit: top-dose activity change, negative = growth inhibition, usual class: inhibitors. actives 15% (n = 420,000); note: potency is the fitted concentration of half-maximal effect; nearly all actives have a fitted effect of over 55% in size
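Growth kinetics read by CellTiter-Glo luminescence after ≥48 hr at 37 °C. Cells: DT40 Tdp1-/- stably carrying human TDP1, 400 per well, compound exposure in the absence of CPT (DMSO vehicle).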
LDHA block: inhibitors of human lactate dehydrogenase A. AID 1347041. activity change, % (values are at about 110 or 230 µM). purified LDHA, NADH/diaphorase-resazurin fluorescence; stronger effect = lower value. actives 0.15% (n = 480,000). P00338; in the data active = activity change below about -30%; inconclusive = mostly about -25% to -30%;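 note: plate controls were DMSO wells for no effect and wells without enzyme for full effect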
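Human LDH5 at 2 nM final in Tris HCl pH 7.4 with 0.06 mM NADH and 0.2 mM pyruvate, reacted 5 minutes at room temperature. Remaining NADH coupled via diaphorase/resazurin; resorufin fluorescence read at 0 and 20 minutes, normalized to enzyme-free and DMSO wells.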
Gal4-VP16 FLuc: counter-screen for ROR gamma inhibitors: Gal4-VP16 reporter; Drosophila S2 Gal4-VP16 UAS-luciferase, luminescence, 20 h; Potency, µM (highest dose often 53.6 µM), for inactives: top-dose activity, negative = inhibition, hits mostly inhibitors; actives 3.5% (n = 310,000); AID 2546;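 note: Gal4-VP16 expression switched on by copper sulfate through the metallothionein promoter; potency is the fitted concentration of half-maximal effect; nearly all actives have a fitted effect of over 50% in size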
TDP1 cell CPT: growth inhibition of DT40 Tdp1-/-;hTDP1 cells with camptothecin (screen for TDP1 inhibitors). chicken DT40 Tdp1-/-;hTDP1 cells + 20 nM CPT, ATP luminescence, 48 h. Potency, µM (highest dose often 46.2 µM), for inactives: at the highest dose activity change, negative = growth inhibition, actives largely listed as inhibitors. actives 12% (n = 420,000); note: potency is the fitted concentration of half-maximal effect; nearly all actives have a fitted effect of over 55% in size
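Chicken DT40 Tdp1-/- cells stably complemented with human TDP1 were seeded at 400 cells/well in medium containing 20 nM camptothecin, exposed to pin-transferred compounds, and grown at 37 °C for at least 48 hr. Viability was read as ATP luminescence.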
RORgamma inh: inhibitors of mouse ROR gamma transcriptional activity; Drosophila S2 Gal4-RORgamma UAS-luciferase reporter, 20 h; Potency, µM (top dose mostly 53.6 µM), without a hit: top-dose activity change, negative = inhibition, actives largely listed as inhibitors; actives 5.4% (n = 310,000); AID 2551; note: potency is the fitted concentration of half-maximal effect; nearly all actives have a fitted effect of over 60% in size
Target sequence (P51450 whole entry, looked up, the tested form may be a part): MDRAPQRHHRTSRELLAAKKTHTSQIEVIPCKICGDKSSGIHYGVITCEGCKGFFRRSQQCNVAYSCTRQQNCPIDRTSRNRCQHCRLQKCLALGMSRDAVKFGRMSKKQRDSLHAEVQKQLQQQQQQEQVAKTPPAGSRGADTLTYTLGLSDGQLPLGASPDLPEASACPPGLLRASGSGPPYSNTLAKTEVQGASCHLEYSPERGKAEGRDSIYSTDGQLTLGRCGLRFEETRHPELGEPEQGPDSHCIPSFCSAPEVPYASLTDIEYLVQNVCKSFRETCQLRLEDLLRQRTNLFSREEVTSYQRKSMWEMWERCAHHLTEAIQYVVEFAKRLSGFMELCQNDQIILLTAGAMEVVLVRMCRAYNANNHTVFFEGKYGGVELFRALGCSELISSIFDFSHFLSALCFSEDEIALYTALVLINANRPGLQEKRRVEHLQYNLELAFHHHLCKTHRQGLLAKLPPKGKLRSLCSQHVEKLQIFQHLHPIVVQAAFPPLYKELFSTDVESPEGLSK
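ROR gamma transcriptional activity was tracked as Gal4-UAS luciferase output in stably transfected Drosophila Schneider cells, with compound added 1 hr before 700 uM copper sulfate induction and a 20 hr ambient-temperature incubation.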
IL-1B inflam inh: inhibitors of inflammasome signaling (IL-1 beta secretion); actives 4.7% (n = 360,000); THP-1 LPS/ATP IL-1B secretion, AlphaLISA, 16 h; stronger effect = lower value; AID 743279; activity change, % at 57.5 µM; in the data active = activity change below about -50%; inconclusive = mostly about -30% to -49%
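THP-1 cells pretreated 1 hr with compounds (up to 57.5 uM final), then stimulated with LPS (250 ng/mL final) plus ATP (1.25 mM final); secreted IL-1B measured by AlphaLISA after 16 hr, decreased signal indicating inhibition.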
* hit, by the source's call; ? = inconclusive; / = no result shown; [ ] = remark or other dose. A selection: hits, their analogues and other compounds. The true share with any hit is near 18%. Unless noted, calls come from the whole dose curve; as a rule, active = well fitted curve in the direction sought with a large enough effect; inconclusive = small, poorly fitted or top-dose-only effect, or another doubt; inactive = no such curve, though single readings can be large; an effect the other way counts as inactive or inconclusive. Unless noted, % is set by controls: 0 for no effect and ±100 for the full control effect.

SMILES	TDP1 cell noCPT	LDHA block	Gal4-VP16 FLuc	TDP1 cell CPT	RORgamma inh	IL-1B inflam inh
CNC(=S)N(CCc1c(C)[nH]c2ccc(Cl)cc12)Cc1cccnc1	?	-7.7	-12.6%	-1.4%	-35.2%	?
Cc1cc2oc(=O)cc(CN3CCCCCC3)c2cc1Cl	/	-10.6	/	/	/	/
COc1ccccc1NC(=O)c1nc[nH]c1C(=O)Nc1ccccc1OC	?	-8.8	?	-27.5%	2µM*	7.8
Cc1ccccc1COc1ccc(C2C3=C(CC(C)(C)CC3=O)OC3=C2C(=O)CC(C)(C)C3)cc1	/	1.6	/	/	/	/
CC(c1ccco1)N(C(=O)c1cc(Cl)cc(Cl)c1)c1ccccn1 (stereo not given)	8.2µM*	-7.4	21.4%	9.2µM*	-15.7%	-18.7
Cc1ccc(C)c(S(=O)(=O)N2CCN(c3nc(CN4CCOCC4)nc4sc(C)c(C)c34)CC2)c1	18.4µM*	-2.4	/	?	/	-28.3
CCC(=O)c1ccc(N2CCN(C(=O)c3cccs3)CC2)c(F)c1	20.6µM*	-8.6	?	?	?	6.5
COc1cc2c(c(OC)c1)C(c1ccccc1)C1=C(CCCC1=O)N2 (stereo not given)	/	2.1	/	/	/	/
Cc1ccccc1CN1CCC(N2CCCCCC2)CC1	/	-0.6	/	/	/	/
COc1ccc(-c2ccc(C(=O)NCC3CC3)c3occc23)c(C)c1	?	-2.2	/	20.6µM*	/	?
CCN(c1ccccc1)S(=O)(=O)c1ccc(/C=C\c2onc(C)c2NC(=O)C2CC2)cc1	/	1.7	/	/	/	/
COc1ccccc1OCc1ccc(C(=O)N2CCN(C(=O)c3ccco3)CC2)cc1	-26.2%	-5.5	-1.6%	-4.8%	6.5%	1.1
CCn1c(=O)cc(SCC(=O)N2CCN(C(=O)c3ccco3)CC2)c2ccccc21	?	0.7	12.7%	-22.7%	-29.8%	-51.5*
O=[N+]([O-])c1ccc(/C=N/NC(=S)Nc2ccccc2)o1	23.1µM*	-1.1	?	14.6µM*	?	-6.1
COc1ccc(N2C(=O)NC3CC2(C)Oc2ccc(Cl)cc23)cc1OC (stereo not given)	?	-0.9	-0.7%	23.1µM*	28.7%	5.7
COc1ccc(-c2cc(C(=O)N3CC(C)CC(C)C3)c3ccccc3n2)cc1 (stereo not given)	20.6µM*	-0.3	/	?	/	?
CCCCn1c(-c2nonc2N)nc2ccccc21	?	-5.1	-11.6%	?	?	35.0
COc1cc(NC(=O)[C@@H]2CCCN(S(=O)(=O)c3cccc4cccnc34)C2)cc(OC)c1OC	13µM*	0.6	/	10.3µM*	/	-0.3
Cc1nn(Cc2ccc(Cl)c(Cl)c2)c(C)c1NC(=O)c1noc2c1CCCCC2	13µM*	-11.7	?	11.6µM*	?	-18.5
COc1cc(Cn2c3ccc(NC(=S)NCc4ccc(C)cc4)cc3c(=O)n2C)ccc1F	20.6µM*	1.7	/	?	/	-29.5
Cc1ccc2c(c1)NC(=O)C(CC(=O)NCCCN1CCN(c3cc(C)ccc3C)CC1)O2 (stereo not given)	7.31µM*	-2.3	-7.3%	8.2µM*	11.8%	-29.9
COc1ccc(-c2nc(NC(=O)c3n[nH]c(=O)c4ccccc34)sc2C)cc1	9.2µM*	-3.1	-6.1%	20.6µM*	-37.5%	17.6
CNCCC1Sc2ccccc2Oc2ccccc21 (stereo not given)	?	-6.9	11.6%	?	-25.5%	-29.5
COc1ccccc1S(=O)(=O)Cc1ccc(C(=O)N2CCOCC2)o1	-13.9%	-4.0	-0.8%	-2.0%	-12.5%	3.4
O=c1cc(N2CCN(c3ccccc3Cl)CC2)[nH]c(=O)n1Cc1ccc(F)cc1	1.46µM*	-14.1	-8.4%	4.61µM*	10.4%	18.2
Cn1c(=O)c2c(nc(NCCc3ccc(F)cc3)n2Cc2ccc(F)cc2)n(C)c1=O	/	7.1	/	/	/	/
